# Screens from PubChem BioAssay.
# TSHR antag: human thyrotropin receptor antagonism | P16473 | TSHR-expressing cells, TSH-stimulated cAMP HTRF, 2 h; stronger effect = lower value | activity change, negative = inhibition, % at 11.5 µM | 0.2% of 330,000 active | AID 504810;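 active means activity change below a set negative limit, meaning inhibition stronger than a set level, cut at about -70% in these data; inconclusive means activity change between two set negative limits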; further: on the % scale 0 is the no-effect control and ±100 the full control effect
#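 Read-out is FRET at 665 nm (cryptate excitation 337 nm) from a cryptate-tagged anti-cAMP antibody, competed by cell cAMP against cAMP-d2. Compounds are tested on freshly harvested TSHR cells challenged with 4nM TSH (EC80) for 2 hours at 37 deg C.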
# BRCA1 expr act: activators of BRCA1 expression; 1.1% of 380,000 active; AID 624202; MCF7-BRCA1-FFLuc reporter, luminescence, 48 h; response scale: scaled: vehicle 0%, 10 µM genistein 100%; Potency, µM (titrated, usually from 46.1 µM), inactives show at the highest dose activation, usual class: activators; further: potency means the concentration at half of the fitted maximal effect; nearly all actives have a fitted effect of over 80% in size
#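 Luminescence from a BRCA1-driven firefly luciferase in MCF7 cells was read after 48 h compound exposure at 37 C. Data normalized against DMSO and a 10microM genistein activation control, then curve-fitted across the titration.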
# Anesthetic bind: candidate novel general anesthetic via apoferritin binding. P02791. apoferritin/1-aminoanthracene competitive binding, fluorescence. Potency, µM (series often up to 77.5 µM), for inactives: top-dose activity change, negative = displacement, actives largely listed as inhibitors. 0.074% of 350,000 active; further: potency means the concentration at half of the fitted maximal effect; on the % scale 0 is the no-effect control and ±100 the full control effect; nearly all actives have a fitted effect of over 20% in size
# Target sequence (P02791 2-175 limits assumed): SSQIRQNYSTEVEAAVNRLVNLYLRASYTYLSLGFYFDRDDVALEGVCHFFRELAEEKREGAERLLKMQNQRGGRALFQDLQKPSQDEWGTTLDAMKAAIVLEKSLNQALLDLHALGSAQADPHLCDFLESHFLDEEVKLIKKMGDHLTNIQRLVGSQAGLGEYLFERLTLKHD
#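 In PBS, apoferritin at 10 uM is loaded with 1-AMA from a 50% saturated solution. After 10 min of compound exposure at ambient temperature, reduced 535 nm fluorescence indicates probe displacement.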
# S-ASM inh: human S-ASM enzyme inhibition. Potency, µM (highest dose often 57.5 µM), for inactives: at the top dose activity change, negative = inhibition, most hits filed as inhibitors. 0.006% of 340,000 active. placental ASM, HMU-PC fluorogenic substrate, 60 min. P17405; further: potency means the concentration at half of the fitted maximal effect
#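 Human placenta-derived ASM enzyme was preincubated with compound for 10 minutes at room temperature, then given fluorogenic substrate HMU-PC0 (9 uM final) for 60 minutes at 37 °C; a pH 10 stop preceded fluorescence reading at Ex 386/Em 447 nm.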
# PTAP TSG101 blk: blocks PTAP/TSG101 interaction to inhibit HIV-1 budding; Potency, µM (top dose mostly 115 µM), without a hit: at the highest dose activity change, negative = inhibition, hits mostly inhibitors; 340,000 tested, under 10 active; Q99816; Fluorescence polarization, FITC-PTAP peptide / Tsg101 binding; active means well fitted inhibition curve with a large enough effect in the main read-out, with a control signal flat, not every such curve was filed as active; inconclusive means small, poorly fitted or top-dose-only effect, or effect the other way, or a change in a side signal; inactive means no such curve, though single readings can be large or run the other way; further: potency means the concentration at half of the fitted maximal effect; % of control where 0% means no effect
# Target sequence (Q99816 whole entry, looked up): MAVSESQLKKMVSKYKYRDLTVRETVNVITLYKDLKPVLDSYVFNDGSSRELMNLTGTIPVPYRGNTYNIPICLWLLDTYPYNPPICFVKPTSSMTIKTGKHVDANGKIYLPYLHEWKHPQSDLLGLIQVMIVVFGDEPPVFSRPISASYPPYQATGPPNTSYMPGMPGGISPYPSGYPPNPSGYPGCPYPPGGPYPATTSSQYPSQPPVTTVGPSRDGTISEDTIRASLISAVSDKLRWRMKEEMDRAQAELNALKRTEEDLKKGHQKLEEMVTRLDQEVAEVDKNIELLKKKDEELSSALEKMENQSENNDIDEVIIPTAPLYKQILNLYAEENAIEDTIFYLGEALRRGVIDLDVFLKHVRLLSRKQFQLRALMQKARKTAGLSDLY
#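 Tsg101 binding domain (10 uM final) was mixed with compound and a FITC-labeled PTAP peptide (50 nM final) in HEPES pH 7.5 buffer with NaCl, Tween 20, EDTA and TCEP; fluorescence polarization was read after 20 min at r.t.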
# Active calls of the source: *; u = inconclusive; x = no result shown. This is a sample that favours compounds with a hit; in the whole collection about 1.2% have one here. Unless noted, the call rests on the fitted dose curve; in most records, active means well fitted curve in the direction sought with a large enough effect; inconclusive means small, poorly fitted or top-dose-only effect, or another doubt; inactive means no such curve, though single readings can be large; an effect the other way counts as inactive or inconclusive.
SMILES,TSHR antag,BRCA1 expr act,Anesthetic bind,S-ASM inh,PTAP TSG101 blk
COc1ccccc1/C=C/C(=O)NCCC1=CCCCC1,-6.4,2.82µM*,u,-2.8%,-0.9%
c1ncc2snnc2n1,x,6.4%,x,x,x
COc1ccc2oc(-c3ccco3)cc(=O)c2c1,45.8,6.31µM*,5.9%,27.8%,0.1%
C#CCNC(=O)/C=C/c1ccc(C)cc1,4.8,11.2µM*,2.2%,-3.7%,0.1%
Cn1c(N)c(Sc2ccc([N+](=O)[O-])cc2)c(=O)n(C)c1=O,4.1,-23.4%,-4.2%,-0.6%,-2.0%
COc1ccccc1C(=O)NCCC(=O)Nc1ccc(OC(F)(F)F)cc1,-95.4*,-43.8%,-14.2%,-4.0%,-0.5%
COc1cccc(C(=O)N=c2sc3cc(S(C)(=O)=O)ccc3n2C)c1,-9.4,6.31µM*,-11.4%,3.4%,-2.9%
Cc1csc(SCC(=O)Nc2nc3ccccc3s2)n1,-0.5,2.82µM*,-11.3%,0.2%,-0.1%
CCN1C(=O)C(=CC=CN(C)c2ccccc2)SC1=S,x,2.51µM*,x,x,x
c1ccc(OCCOc2ncnc3ccccc23)cc1,4.0,10µM*,-9.4%,-1.4%,-1.3%
N#Cc1nc(NCCCCO)nc(Nc2ccccc2)n1,x,x,0.1%,x,x
CCCCc1ccc(NC(=O)C2CCCO2)cc1 (stereo not given),1.5,1.41µM*,u,0.3%,2.0%
COc1cc2nc(N3CCCN(C)CC3)nc(N(C)C)c2cc1OC,x,-42.5%,x,x,x
COc1ccccc1C(C)NCC(=O)c1c(C)[nH]c2ccccc12 (stereo not given),x,0.0%,x,x,x
CCc1ccc(NCc2cc3ccc(OC)cc3n(CC(=O)Nc3ccc(C)c(Cl)c3)c2=O)cc1,x,-30.0%,-8.5%,x,x
N/C(Cc1cccs1)=N\OC(=O)COc1ccc(Cl)cc1Cl,-13.2,11.2µM*,-12.4%,-2.8%,-6.2%
CC(=O)NCCN=C(C)c1sc2ccccc2c1O,-1.5,12.6µM*,-3.3%,20.9%,-6.3%
CCOc1cccc(-c2csc(C3COc4ccccc4O3)n2)c1 (stereo not given),5.1,5.01µM*,2.5%,1.0%,-2.7%
CCCCCC/C(C)=C1/SC(=S)NC1=O,-84.6*,4.8%,u,-12.6%,0.9%
CCN1C(=O)/C(=C/C=C2\C=CN(CC)c3ccccc32)SC1=S,-9.4,6.31µM*,-8.8%,-1.0%,0.1%
CCCCCCOc1ccc(C(=O)NCCCn2ccnc2)cc1,-22.8,-15.7%,14.1µM*,-1.4%,0.0%
COc1ccc(-c2nnc3n2N=C(c2cc(OC)ccc2OC)CS3)c(OC)c1,x,x,-23.8%,x,x
C=CCn1c(SCC(C)=O)nc2scc(-c3ccc(C)o3)c2c1=O,-13.3,12.6µM*,-5.8%,-2.4%,-1.1%
CCN1C(Br)=CCc2ccccc21,x,15.2%,x,x,x
O=C(NN=Cc1ccccc1Cl)c1ccccc1,x,5.62µM*,x,x,x
SMILES,TSHR antag,BRCA1 expr act,Anesthetic bind,S-ASM inh,PTAP TSG101 blk
CCN1C(=O)[C@H]2[C@H]3[C@H](O)[C@H](O)CC(=O)[C@@H]3CC[C@H]2C1=O,x,0.7%,x,x,x
COc1ccc(NC(=O)CSc2nnc(C3CCCCC3)n2N)cc1,-1.1,7.4%,u,-1.5%,-3.7%
CC(C)N(C(=O)CO/N=C/c1cccc([N+](=O)[O-])c1)C(C)C,4.9,-3.9%,44.7µM*,-3.1%,-6.0%
Clc1nc(NCC2CCCO2)c2[nH]cnc2n1 (stereo not given),x,7.9%,x,x,x
Cc1csc(Nc2ccc(Cl)cc2)n1,11.1,u,u,-1.0%,-4.9%
COc1ccc(NC(=O)CC2CC3CCC2C3)cn1 (stereo not given),-1.0,12.6µM*,u,3.4%,-3.7%
O=C(NCc1cccs1)Nc1ccc2c(c1)OCO2,-5.2,10µM*,-1.0%,1.1%,-9.5%
CSCC[C@H](NC(=O)CNC(=O)CNC(=O)[C@H](CO)NC(=O)[C@H](CCCNC(=N)N)NC(=O)[C@H](CO)NC(=O)[C@H](CC(C)C)NC(=O)[C@H](CC(C)C)NC(=O)CNC(=O)[C@H](C)NC(=O)[C@H](CC(C)C)NC(=O)[C@H](CCCNC(=N)N)NC(=O)[C@H](Cc1cnc[nH]1)NC(=O)[C@@H](NC(=O)[C@@H](N)C(C)C)[C@@H](C)O)C(=O)N[C@H](C(=O)N[C@@H](CCCCN)C(=O)N[C@@H](CO)C(=O)N[C@@H](CC(N)=O)C(=O)N[C@@H](Cc1ccccc1)C(=O)N[C@H](C(=O)N1CCC[C@H]1C(=O)N[C@H](C(=O)N[C@@H](CC(N)=O)C(=O)N[C@H](C(=O)NCC(=O)N[C@@H](CO)C(=O)N[C@@H](CCCCN)C(=O)N[C@@H](C)C(=O)N[C@@H](Cc1ccccc1)C(N)=O)C(C)C)[C@@H](C)O)C(C)C)C(C)C,x,x,-1.6%,x,x
CCOc1ccc(C2C=C(c3ccccc3)Nc3nnnn32)cc1 (stereo not given),-2.3,7.08µM*,118.6%,12.2%,-4.3%
COc1ccc2cc3cc(C(=O)N4CC(C)CC(C)C4)oc3nc2c1 (stereo not given),-5.4,10µM*,-8.7%,73.2%,-4.4%
CCOC(=O)c1cnn2c(C)cc(-c3ccc(F)cc3)nc12,-0.7,2.82µM*,34.1%,227.3%,-0.1%
O=C(Nc1ccsn1)c1ccc(Cl)cc1Cl,-27.2,2.51µM*,0.6%,-8.3%,-7.7%
COc1cc(C)ccc1OCc1cc(C(=O)N(Cc2c(C)nn(C)c2C)C2CC2)no1,-16.6,12.6µM*,-7.1%,-2.8%,-0.2%
O=C(COC(=O)c1cc2ccccc2oc1=O)Nc1cccc(S(=O)(=O)N2CCCCCC2)c1,-6.7,8.3%,-9.1%,9.2%,-3.5%
CNc1nc(-c2ccc(Cl)cc2)cs1,3.3,u,u,0.0%,0.8%
Cc1cc(/C=N/Nc2ccc([N+](=O)[O-])cn2)c(C)n1-c1ccccc1,13.3,10µM*,-20.8%,-1.1%,-1.0%
O=C(NCC1CCCN(C(=O)c2cccc(C(F)(F)F)c2)C1)c1ccc(F)cc1 (stereo not given),-131.9*,-2.1%,-4.2%,0.8%,-2.1%
Nc1nc2c(nc(N3CCOCC3)n2COCCO)c(=O)[nH]1,x,13.2%,x,x,x
Cc1ccc(NC(=O)c2ccc(C(C)(C)C)cc2)cc1[N+](=O)[O-],-12.7,8.91µM*,-4.1%,0.0%,-5.3%
O=C1NC(=S)N/C1=C/c1cccc2ccccc12,-1.5,12.6µM*,0.2%,3.6%,-3.7%
CCN(Cc1cccc(S(=O)(=O)O)c1)c1ccc(C(=C2C=CC(=[N+](CC)Cc3cccc(S(=O)(=O)O)c3)C=C2)c2ccccc2S(=O)(=O)[O-])cc1,x,-52.8%,x,x,x
Cc1ccc(C(=O)NCC(=O)OCC(=O)c2ccc3c(c2)NC(=O)CO3)cc1C,-7.7,0.0%,u,3.3%,-3.8%
O=C(NC1CCCc2ccccc21)c1cnn2c1NC(=C1CC1)C=C2C(F)F (stereo not given),x,-29.0%,x,x,x
O=C(CSc1cccc[n+]1[O-])Nc1cc2c(cc1Cl)C(=O)c1ccccc1C2=O,-8.1,10µM*,-10.3%,-4.9%,-4.4%
CC1CCCCN1C(=O)COC(=O)c1ccc(S(C)(=O)=O)c([N+](=O)[O-])c1 (stereo not given),x,-69.0%,x,x,x
COc1ccc(-c2csc(C(NC(C)=O)c3cccc(F)c3)n2)cn1 (stereo not given),x,6.2%,x,x,x
COc1ccc(/C=C(\C)C(=O)NO)cc1,x,5.8%,x,x,x
